gsp agonist: activates gsp, the McCune-Albright syndrome mutation; gsp mutant cells, cAMP HTRF, 30 min; Potency, µM (doses to about 76.9 µM), for the others: at the top dose activation (cAMP increase), hits mostly activators; 0.13% of 340,000 active; active = well fitted activation curve with a large enough effect; inconclusive = small, poorly fitted or top-dose-only effect, or another doubt; inactive = no such curve, though single readings can be large or run the other way; cell line not stated here;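 note: phosphodiesterase inhibitor Ro 20-1724 added with compounds to block cAMP breakdown; potency is the fitted concentration of half-maximal effect; nearly all actives have a fitted effect of over 60% in size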
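Cells in DMEM/10% FBS with G418 were pretreated with compounds in DMSO plus […] (300 uM stock) for 30 min at 37C. cAMP was measured by HTRF (cAMP-d2 plus anti-cAMP antibody-K) after 30 min at room temperature.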
gsp antag: gsp mutant antagonism. gsp-mutant cells, cAMP HTRF, 30 min. Potency, µM (series often up to 76.9 µM), inactives show top-dose activity change, negative = inhibition, usual class: inhibitors. 0.4% of 340,000 active. AID 624288; calls by dose curve; cell line not stated here;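 note: intracellular cAMP measured with PDE inhibitor Ro 20-1724 present during compound exposure; potency is the fitted concentration of half-maximal effect; % is set by controls: 0 for no effect and ±100 for the full control effect; nearly all actives have a fitted effect of over 65% in size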
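Cells, 2000/well, grown 16–24 h in DMEM 10% FBS with 0.5 mg/ml G418, then compounds plus […] (300 uM addition stock), 30 min at 37C. cAMP read by HTRF (cAMP-d2 and anti-cAMP antibody-K in lysis buffer) after 30 min RT.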
Mm-Cpn inhibitor: inhibitors of Methanococcus maripaludis chaperonin TRiC (MmCpn); purified Mm-Cpn ATPase, ADP Transcreener TR-FRET; Potency, µM (top dose mostly 76.9 µM), without a hit: at the highest dose activity, negative = inhibition, usual class: inhibitors; 0.031% of 330,000 active; AID 504842; note: potency is the fitted concentration of half-maximal effect; % is set by controls: 0 for no effect and ±100 for the full control effect; nearly all actives have a fitted effect of over 80% in size
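Quantitative HTS used 25 nM Mm-CPN and 10 uM ATP in magnesium/KCl Tris buffer, pH 7.4, with 1 mM DTT. Hydrolysis ran 30 min at 37°C; ADP was read by HTRF.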
RXFP1 antag: RXFP1 (human) relaxin receptor antagonism; Q9HBX9; HEK293-RXFP1, relaxin-stimulated cAMP HTRF, 30 min; stronger effect = lower value; activity change, negative = inhibition, % at 57.5 µM; 0.59% of 350,000 active; AID 1259400;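 active = activity change of -60% or lower, but not beyond a set lower limit; inconclusive = change between -60% and -40%, or beyond the set limit; inactive = change above -40%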; note: % is set by controls: 0 for no effect and ±100 for the full control effect
Target sequence (Q9HBX9 whole entry, looked up): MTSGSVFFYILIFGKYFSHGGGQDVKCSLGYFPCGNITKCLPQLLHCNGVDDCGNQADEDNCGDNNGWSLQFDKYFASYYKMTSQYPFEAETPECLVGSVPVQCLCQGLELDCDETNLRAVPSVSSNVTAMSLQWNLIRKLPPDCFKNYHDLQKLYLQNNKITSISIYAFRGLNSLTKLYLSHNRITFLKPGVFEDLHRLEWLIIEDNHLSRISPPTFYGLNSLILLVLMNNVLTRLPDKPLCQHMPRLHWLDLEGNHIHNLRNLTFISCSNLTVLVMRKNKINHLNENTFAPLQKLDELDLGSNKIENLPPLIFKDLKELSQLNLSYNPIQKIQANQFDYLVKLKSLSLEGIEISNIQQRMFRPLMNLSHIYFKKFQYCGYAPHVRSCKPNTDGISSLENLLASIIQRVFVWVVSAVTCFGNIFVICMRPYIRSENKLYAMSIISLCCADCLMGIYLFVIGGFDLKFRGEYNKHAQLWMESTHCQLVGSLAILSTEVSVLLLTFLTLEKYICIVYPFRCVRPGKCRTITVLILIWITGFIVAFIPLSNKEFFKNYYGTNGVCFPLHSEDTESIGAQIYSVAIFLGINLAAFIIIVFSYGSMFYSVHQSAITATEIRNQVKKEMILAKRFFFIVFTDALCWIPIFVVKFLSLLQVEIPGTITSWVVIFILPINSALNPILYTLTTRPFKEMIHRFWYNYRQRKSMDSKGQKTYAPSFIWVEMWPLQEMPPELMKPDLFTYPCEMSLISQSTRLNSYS
CCT modulator: cytosolic chaperonin activity modulation; purified chaperonin ATPase assay, HTRF ADP detection, 30 min; activity change, % (concentration not given with the values), hits read low; 0.3% of 360,000 active; in the data active = activity change below about -30%; note: % is set by controls: 0 for no effect and ±100 for the full control effect
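TRiC (40 or 20 nM final, by batch activity) in 30 mM Tris pH 7.4, 100 mM KCl, 5 mM MgCl2, 1 mM DTT was treated with compound at 76 uM single dose, then 10 uM ATP, 30 min at 37 °C. ADP was read by HTRF Transcreener.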
RXFP1 agonist: agonists of human relaxin receptor RXFP1; Q9HBX9; HEK293T-RXFP1 cAMP TR-FRET, 30 min; response scale: percent of porcine relaxin response, buffer zero; Potency, µM (titrated, usually from 57.5 µM), for the others: top-dose activation, most hits filed as activators; 0.3% of 370,000 active; AID 2676; note: potency is the fitted concentration of half-maximal effect; % is set by controls: 0 for no effect and ±100 for the full control effect; nearly all actives have a fitted effect of over 60% in size
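HEK293 cells stably expressing RXFP1, treated 30 min at 37C with compounds plus PDE4 inhibitor Ro 20174; cAMP measured by HTRF TR-FRET. Normalized to buffer and 29 nM porcine relaxin; EC50 by Hill fit.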
The depositor's hits bear a star; u = inconclusive; x = no result shown; [ ] = remark or other dose. In the library only some 1.2% were active in any assay of this set; here they are far more common. Unless noted, calls come from the whole dose curve; as a rule, active = well fitted curve in the direction sought with a large enough effect; inconclusive = small, poorly fitted or top-dose-only effect, or another doubt; inactive = no such curve, though single readings can be large; an effect the other way counts as inactive or inconclusive.

SMILES | gsp agonist | gsp antag | Mm-Cpn inhibitor | RXFP1 antag | CCT modulator | RXFP1 agonist
Clc1ccc(Cl)c(OCCCCNCc2ccccc2)c1 | 6% | 7% | 1% | -1 | 1 | 3%
Cc1cc(S(=O)(=O)Nc2ccc3oc4c(c3c2)CCCC4)ccc1Cl | x | x | x | u | x | 5%
O=C(/C=C/c1ccccc1)NC(=S)Nc1ccc(CN2CCOCC2)cc1 | -2%[15.4 µM] | u | 1% | -63* | 0 | 2%
COc1ccc(-c2cnc(C)o2)cc1S(=O)(=O)Nc1ccc(C)c(N(C)C)c1 | x | x | x | x | x | 0%
Cc1ccnc(Nc2nc(-c3ccc(Cl)cc3)cs2)c1 | u | 6% | 1% | -3 | 1 | 0%
CCOC(=O)c1ccc(Oc2nc(N(C)C)nc(N3CCOCC3)n2)cc1 | 27% | 50µM* | 0% | 0 | -1 | 0%
CCOC(=O)N1CCN(C(=O)CSCC(=O)Nc2nc(-c3ccc4c(c3)OCO4)cs2)CC1 | -19% | 35µM* | 0% | 2 | -3 | 0%
O=C(Nc1ccc(Cl)c(S(=O)(=O)N2CCOCC2)c1)c1ccc(OCC2CCCO2)cc1 (stereo not given) | -32% | 32µM* | 0% | -30 | 2 | -1%
CCc1ccc(C(=O)C(C)CN2CCCCC2)cc1 (stereo not given) | x | x | x | 2 | x | x
Cc1nc2ccccc2c(=O)n1/N=C/c1cn(-c2ccccc2)nc1-c1cccs1 | 4% | -19% | 0% | 4 | -3 | 3%
COCCCNC(=S)N(CCCN(C)C)Cc1cc2cc3c(cc2[nH]c1=O)OCCO3 | 13% | -5% | 2% | -2 | -2 | 2%
CCN(CC)S(=O)(=O)c1cc(NC(=O)c2ccc3c(c2)NC(=O)C(C)S3)ccc1C (stereo not given) | -30% | u | 0% | -76* | -1 | 0%
CC(Oc1ccc(Cl)cc1Cl)C(=O)Nc1ccc2oc(-c3ccncc3)nc2c1 (stereo not given) | 2% | 32µM* | 3% | 1 | 0 | 4%
O=[N+]([O-])c1cc(-c2nc(-c3ccccc3)no2)ccc1N1CCOCC1 | x | x | x | x | x | 0%
O=C(OCc1nnc(-c2ccccc2)o1)c1ccc(Br)o1 | -3%[15.4 µM] | 2% | 3% | -73* | 2 | 0%
COc1cc(-c2cc(OC)c3c(C)oc(C)c3c(=O)c2)ccc1OC(=O)c1ccc(C)cc1 | x | x | x | u | x | 0%
CCOC(=O)C(=CNc1ccccc1C)C(=O)OCC | 35% | 20µM* | 1% | -15 | 0 | 3%
O=C1C(=O)c2c(C(=O)c3ccccc3)coc2-c2ccccc21 | -11% | -3% | -1% | -78* | 2 | -1%
O=C(NC1CCCC1)c1cc(COc2ccc3ncccc3c2)on1 | 10% | -22% | 0% | 6 | -1 | 1%
CCc1nnc(N/N=C/c2c(Cl)cccc2Cl)n1N | 7% | 7% | -3% | 1 | -1 | -4%
COCCCNC(=O)c1ccc(-n2c(-c3ccccc3)cc3c2CCC(C)C3)cc1 (stereo not given) | x | x | x | -15 | x | 5%
COc1cc2nc(SCC(=O)Nc3ccc(F)cc3)n3nc(CCn4c(C)nc5ccccc54)nc3c2cc1OC | x | x | x | x | x | 7%
Cn1c(=O)c2c(ncn2CCC(=O)N/N=C/c2cccnc2)n(C)c1=O | 42%[15.4 µM] | 1% | 1% | 5 | -1 | 16µM*
COC(=O)c1sc(S(=O)(=O)N2CCC(C(N)=O)CC2)c(C(=O)OC)c1C | -9% | -2% | 0% | -4 | -33* | 0%
O=C(NCc1cc([N+](=O)[O-])ccc1O)c1cc(-c2ccncc2)nc2ccccc12 | u | 40µM* | -1% | u | -1 | 1%
SMILES | gsp agonist | gsp antag | Mm-Cpn inhibitor | RXFP1 antag | CCT modulator | RXFP1 agonist
C[C@H]1CN([C@@H](C)CO)C(=O)c2cc(Br)cnc2O[C@H]1CN(C)C(=O)c1cnccn1 | 11µM* | x | x | 12 | -1 | x
NC(=S)N/N=C1\CC(c2ccc3c(c2)OCCCO3)Oc2ccc(F)cc21 (stereo not given) | -14% | -33% | -4% | -61* | 0 | -5%
Cc1ccc(NC(=O)c2cnn3c(C(F)F)cc(-c4ccccc4)nc23)c(C)c1 | x | x | x | x | x | -5%
CCCSc1nnc(NC(=O)CSc2sc3c(O)cc(=O)[nH]c3c2C#N)s1 | 23% | 0% | -4% | -26 | -2 | 11%
Cc1cccc(NC(=O)COc2ccccc2C(=O)NC(C)c2ccccc2)c1 (stereo not given) | -20% | 28µM* | -4% | -18 | 1 | -1%
Clc1ccc(NCc2nc3ccccc3n2CCOc2ccccc2)cc1 | x | x | x | -61* | x | -1%
COc1cc(OC)c(NC(=O)N2CCC(CN3CCCC3)CC2)cc1Cl | x | x | x | -1 | x | 1%
O=C(CCN1C(=O)c2ccccc2S1(=O)=O)N1CCN(c2ccccc2F)CC1 | 0%[15.4 µM] | -3% | 0% | -112* | -2 | -1%
CC(C)c1ccc(NC(=O)c2cc3c(s2)-c2ccccc2SC3)cc1 | x | x | x | -27 | x | 5%
O=C(Nc1ccccc1C(=O)NC(Cc1ccccc1)C(=O)O)c1ccco1 (stereo not given) | -5% | 6% | 2% | 7 | -1 | 4%
CCC(Cc1ccccc1)NC(=O)Cn1cccc1C(=O)c1ccccc1 (stereo not given) | 3% | -11% | -4% | -114* | -42* | 0%
COc1cc(-c2cc(OC)c3c(C)oc(C)c3c(=O)c2)ccc1OC(=O)c1cccc(Cl)c1 | x | x | x | -76* | x | -2%
Cc1cccc(N2CCN(C(=O)c3cccc(-n4c(C)nc5cccnc54)c3)CC2)c1C | x | x | x | -2 | x | 0%
CCN1C(=O)/C(=C\N(C)C)S/C1=N\S(=O)(=O)c1ccc(C)cc1 | 6%[15.4 µM] | -6% | 1% | -4 | -45* | 2%
O=C(c1cc(O)c(O)c(O)c1)c1ccc(O)c(O)c1O | x | x | x | -14 | x | x
C=CC(=O)N1C/C(=C/c2ccc(F)cc2)C(=O)/C(=C\c2ccc(F)cc2)C1 | 10% | 5% | x | -80* | 1 | x
CC(=O)Nc1cc(-c2ccccc2F)cn2c(-c3ccccc3)cnc12 | x | x | x | x | -36* | x
Cn1nc(-c2ccc(Cl)cc2)nc2c(=O)n(C)c(=O)nc1-2 | x | x | -8% | x | x | 4.5µM*
O=C(C1=C(c2ccccc2)C(=O)c2ccccc2C1=O)c1ccccc1 | -19% | -8% | 2% | 14 | -1 | -1%
O=C(Nc1ccccc1)Nc1cccc(Cl)c1 | -4% | 32µM* | 0% | -15 | -6 | -2%
